# GPR151 activ – activators of human GPR151, primary screen, cell-based, PathHunter beta-arrestin, luminescence; activation, % at 11.2 µM; PathHunter beta-arrestin GPR151 cells; 650,000 compounds, 1% hits; AID 1508602, 2020; in the data active = activation above about 4.9%
# Target sequence (Q8TDV0 whole entry, looked up): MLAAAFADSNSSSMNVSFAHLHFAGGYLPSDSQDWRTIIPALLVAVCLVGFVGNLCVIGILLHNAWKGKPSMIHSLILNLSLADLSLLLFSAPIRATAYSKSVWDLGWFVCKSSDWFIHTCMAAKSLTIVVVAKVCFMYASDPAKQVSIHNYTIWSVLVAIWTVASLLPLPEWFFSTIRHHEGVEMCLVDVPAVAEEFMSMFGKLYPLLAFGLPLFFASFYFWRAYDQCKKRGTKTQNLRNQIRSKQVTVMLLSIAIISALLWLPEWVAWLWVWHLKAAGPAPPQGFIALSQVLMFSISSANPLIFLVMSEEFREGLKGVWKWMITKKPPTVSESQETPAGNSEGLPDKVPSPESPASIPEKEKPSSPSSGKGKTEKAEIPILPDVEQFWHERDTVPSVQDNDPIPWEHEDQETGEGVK
# TEAD-YAP inh – TEAD-YAP interaction inhibition, primary screen, TEAD-YAP interaction inhibitor project, luminescence, HEK-TIYL cells; TEAD-Gal4/YAP UAS-luciferase luminescence; inhibition, % at 9.12 µM; 640,000 compounds, 1.4% hits; in the data active = inhibition above about 32%
# MITF primary – MITF inhibitors, primary screen, biochemical, AlphaScreen, human | Microphthalmia-associated transcription factor (Homo sapiens), O75030 | AlphaScreen MITF homodimerization, bead proximity signal | inhibition, % at 2.6 µM | 650,000 compounds, 0.91% hits | AID 1259374, 2018; in the data active = inhibition above about 50%
# FBW7 act – FBW7 E3 ligase activators, primary screen, biochemical, AlphaScreen, human; AlphaScreen FBW7–phospho-cyclin E peptide binding, activator screen; normalized activity (activation), % at 26.1 µM; 650,000 compounds, 0.13% hits; F-box/WD repeat-containing protein 7 (Homo sapiens), Q969H0; in the data active = normalized activity above about 1.9%;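 note: purified mutant Fbw7 with reduced substrate affinity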
# A number is an active result; 0 = inactive. This is a sample that favours compounds with a hit; in the whole collection about 3.5% have one here.
SMILES,GPR151 activ,TEAD-YAP inh,MITF primary,FBW7 act
CCN1C(=O)C(=Cc2ccc(-c3cccc(C(=O)O)c3)o2)C(=O)N(CC)C1=S,0,0,0,0
C=CCn1c(-c2ccc(C)cc2)csc1=Nc1ccc(NC(C)=O)cc1,0,50,0,0
O=C(NCc1ccccc1)C(=Cc1cccc(O)c1)C(=O)NCc1ccccc1,0,35.4,0,0
Cc1ccccc1CNC(=O)CN(c1ccc(Cl)c(Cl)c1)S(C)(=O)=O,0,0,0,0
N#Cc1c(-n2ncnc2-c2cccs2)sc2c1CCCCC2,0,63.9,0,0
O=C1c2cccc3c([N+](=O)[O-])ccc(c23)C(=O)N1Nc1ccccc1[N+](=O)[O-],0,0,0,0
CCC(=O)N1CCCc2ccc(NS(=O)(=O)c3ccc(OC)c(F)c3)cc21,0,57.6,0,0
O=C1NC(=S)N/C1=C/c1ccc(-c2cccc(Cl)c2)o1,0,0,0,0
CCCCC(=O)Nc1c2c(nn1-c1ccccc1)CS(=O)(=O)C2,0,0,0,0
O=S(=O)(NCC1CCCO1)c1ccc(Oc2ccc(S(=O)(=O)NCC3CCCO3)cc2)cc1 (stereo unspecified),0,58.9,0,0
CCOC(=O)C1=C(C)NC2=C(C(=O)CCC2)C1c1coc2ccc(Cl)cc2c1=O (stereo unspecified),0,0,0,2.3
N#Cc1ccc(-c2ccc(OCC(N)=O)cc2)cc1,0,0,0,0
Cc1c(C(=O)O)ccc2c1N[C@@H](c1ccc(F)cc1)[C@H]1CC=C[C@@H]21,0,0,64,0
O=C(/C=C/c1ccc(Cl)cc1)N1CCN(Cc2ccc3c(c2)OCO3)CC1,0,0,0,0
O=c1c(Cl)c(Cl)cnn1C12CC3CC(CC(C3)C1)C2,0,78,0,0
O=S(=O)(c1ccccc1)N1CCC(N2CCCCCC2)CC1,0,0,0,0
N#Cc1c(NC(=O)C2CC2c2ccccc2)sc2c1CCC2 (stereo unspecified),0,43,0,0
CCc1ccc(S(=O)(=O)N(C(C)=O)c2ccc3oc(C)c(C(=O)OC)c3c2)cc1,0,49,0,0
CCOC(=O)C1CN(c2ccc([N+](=O)[O-])cc2[N+](=O)[O-])C1,0,55,0,0
O=C(O)c1ccc2c(c1)C1C=CCC1C(c1cccc3ccccc13)N2 (stereo unspecified),0,49,0,0
O=C(NCc1ccccc1)C1(c2ccccc2)CCOCC1,0,0,0,0
O=S(=O)(NCC1CCCO1)c1ccc(Br)cc1 (stereo unspecified),0,0,0,0
O=C(N/N=C/c1ccccc1[N+](=O)[O-])c1ccccc1[N+](=O)[O-],0,0,0,0
O=C1c2cccc3c(Cl)ccc(c23)C(=O)N1O,0,45,0,0
O=C(COc1ccc(Cl)cc1)N(Cc1cccs1)C1CCS(=O)(=O)C1 (stereo unspecified),0,0,0,0
SMILES,GPR151 activ,TEAD-YAP inh,MITF primary,FBW7 act
Cc1ccc(Cl)cc1NC(=O)N[C@H]1C[C@H]2C(=O)N[C@H](Cc3ccccc3)C(=O)N2C1,0,0,0,0
Cc1ccc(C(=O)NCC2COc3ccccc3O2)c(N2CCOCC2)n1 (stereo unspecified),0,0,0,0
O=c1c(Nc2ccccc2)c(-c2ccc(Cl)cc2)c1=O,0,47.1,0,0
c1cncc(Nc2nc(NCc3nc4ccccc4[nH]3)c3[nH]cnc3n2)c1,0,0,0,3.0
O=S(=O)(O)c1ccc(N/N=C/C2=C(N3CCOCC3)C(=C\c3ccccc3)/CC2)cc1,0,0,0,0
O=C(Oc1cccc2cccnc12)c1ccc(N2C(=O)C3CC=CCC3C2=O)cc1 (stereo unspecified),0,0,0,0
c1ccc(Nc2nc(-c3ccc(N4CCOCC4)nc3)nc3c2ncn3-c2ccccc2)cc1,0,0,0,0
COc1cccc(C2=CC(c3ccc(OC)cc3OC)n3ncnc3N2)c1 (stereo unspecified),0,40,0,0
CN(C)c1ccc(-c2nc3cc(N)ccc3o2)cc1,0,79,0,0
COc1ccccc1/C=C1/SC(=S)N(CCCCCC(=O)O)C1=O,0,58.4,0,0
O=C(CCl)NCc1ccc2[nH]c3c(c2c1)CCCC3,0,34,0,0
CCOc1ccc2nc(Sc3nc(Nc4ccc(C)cc4)nc(Nc4ccc(C)cc4)n3)sc2c1,0,0,0,0
CN(C)CCNc1ccnc2c(-c3cccc(C(N)=O)c3)cnn12,0,57,0,0
O=C(O)COc1cc([N+](=O)[O-])cc2cccnc12,0,0,0,0
C/C(=N\N=C(/N)SC1CC(=O)N(c2cccc(Cl)c2)C1=O)c1ccc(F)cc1 (stereo unspecified),0,0,0,0
Cc1ccc(C(=O)Nc2ccc3c(c2)OCCO3)cc1,0,0,0,0
COc1cc(SC)ccc1C(=O)Nc1nc2ccc(S(C)(=O)=O)cc2s1,0,46.5,0,0
O=c1[nH]c(=O)n(-c2ccccc2)c(O)c1C=Nc1ccc(Br)cc1,0,0,0,0
Cc1nnc(Nc2cccc(Cl)c2Cl)[nH]c1=O,0,0,0,0
CC1CC(C)CN(S(=O)(=O)c2ccc(C(=O)Nc3nc(-c4ccc(Cl)s4)cs3)cc2)C1 (stereo unspecified),0,0,0,0
COc1ccc(Nc2nc(N3CCCCC3)nc3[nH]ncc23)cc1,0,40.4,0,0
COc1ccc(CCNC(=O)CNC(=O)c2nn(-c3ccc(OC)c(OC)c3)c(=O)c3ccccc23)cc1OC,0,39.6,0,0
Cc1cc(C)c(S(=O)(=O)Nc2ccc3c(c2)CCCN3C(=O)C(C)C)cc1C,0,0,0,2.0
Cc1cc(C)nc(/N=C(\N)Nc2ccccc2-c2ccccc2)n1,0,42.7,0,0
COC(=O)c1ccc(C)c(NS(=O)(=O)c2ccc(F)cc2)c1,0,0,0,0
SMILES,GPR151 activ,TEAD-YAP inh,MITF primary,FBW7 act
CC1=NOC(=O)/C1=C/c1ccc(-c2ccc(C(=O)O)cc2)o1,0,0,57,0
CCC(CO)Nc1ccc2ncc(-c3cncc(OC)c3)n2n1 (stereo unspecified),0,54,0,0
CCOc1cccc(C2NC(C)(C(=O)O)C3C(=O)N(c4ccccc4OC)C(=O)C23)c1O (stereo unspecified),0,0,0,0
COc1cc(Nc2cc(N3CCC(C)CC3)c3noc4c3c2C(=O)c2ccccc2-4)cc(OC)c1OC,0,42.7,0,0
Cc1ccc(NC(=O)C(F)(F)F)c(C(=O)NCc2cccs2)c1,0,0,0,0
Cc1ccc(S(=O)(=O)NC[C@@H]2CC3C=CC2C3)cc1 (stereo partly specified),0,0,0,0
COc1ccc(C2Oc3c(cccc3OC)C=C2[N+](=O)[O-])cc1OC (stereo unspecified),0,43,0,0
COc1cc2c(=O)n(-c3ccc(C)cc3)c(=O)n(CC(=O)NCc3ccco3)c2cc1OC,0,0,0,0
CSc1cccc(C(=O)N2CC(=O)Nc3ccccc32)c1,0,43,0,0
CC1(C)Cc2ccccc2-c2[nH][nH]c(=O)c21,0,37,0,0
Oc1c(CN2CCOCC2)ccc2cccnc12,0,0,95.4,0
CC(C)n1cnc2c(NCc3ccccc3)nc(-c3ccc(C(=O)N4CCN(C)CC4)cc3)nc21,0,0,0,0
C/C(=N\NS(=O)(=O)c1ccccc1)c1cccc(I)c1,0,0,0,0

# Bioassay records (PubChem)
